The values below come from PubChem BioAssay (EPA / NIEHS).

A structure can be active in one record and inactive in another. The source made the active and inactive calls. How the source made its calls: active means hit-call score of the fitted dose curve at least 0.9, where 1 is the maximum; inactive means score below 0.9.

Read-out in this assay: Intercellular Adhesion Molecule 1 (ICAM1), ICAM1 (gene 3383)
The assay can be described thus: BSK_3C_ICAM1: BioMAP Diversity Plus: 3C Assay for Intercellular Adhesion Molecule 1 (ICAM1) Biomarker Activity (AID 2283003). The settings on record: primary human endothelial cells (HUVEC); actives raise or lower the signal. The protocol: BSK_3C is a cell-based, multiplexed-readout assay that uses umbilical vein endothelium, a human vascular primary cell, with measurements taken at 24 hours after chemical dosing in a 96-well plate.BSK_3C_ICAM1 is an assay component measured in the BSK_3C assay. It measures ICAM-1 antibody related to regulation of gene expression using ELISA technology.Data from the assay component BSK_3C_ICAM1 was analyzed into 1 assay endpoint. This assay endpoint, BSK_3C_ICAM1, was analyzed with bidirectional fitting relative to DMSO as the negative control and baseline of activity. Using a type of binding reporter, gain or loss-of-signal activity can be used to understand changes in the signaling as they relate to the gene ICAM1. Furthermore, this assay endpoint can be referred to as a primary readout, because this assay has produced multiple assay endpoints where this one serves a signaling function. To generalize the intended target to other relatable targets, this assay endpoint is annotated to the cell adhesion molecules intended target family, where the subfamily is Immunoglobulin CAM.
The levels of cell surface (or secreted, indicated by the prefix "s") biomarker endpoints were measured by ELISA. Overt cytotoxicity to cells in confluent adherent cultures (all systems other than the BT system) was assessed by measuring total protein levels using sulforhodamine B (SRB) staining in parallel cultures at the time of biomarker measurements, indicated as SRB endpoints. For proliferation assays for adherent cell types, individual cell types are cultured at sub-confluence and relative cell numbers quantified by SRB staining at time points optimized for each system (48 h: 3C and CASM3C systems; 72 h: BT and HDF3CGF systems; 96 h: SAg system). SRB was performed by staining cells with 0.1% SRB after fixation with 10% TCA and reading wells at 560 nm.Viability and proliferation of PBMC (T cells) was quantified by Alamar Blue reduction for the SAg and BT systems. For PBMC viability (referred to as PBMC Cytotoxicity within the assay endpoint names), cells were plated (75,000/well in a 96-well plate) and then chemical samples added for 1 h before addition of activators, SEB and TSST-1 (20 ng/mL final concentration each). Cells were incubated for 90 h. Then, Alamar Blue (20 uL/well) (Invitrogen, Cat DAL1100) was added for 6 h, and the plates were read with a fluorescence microplate reader at 546/580 nm (excitation/emission). For PBMC proliferation, cells were plated and activated as above but incubated for only 16 h prior to addition of Alamar Blue. Plates were read after 6 h.
`CCCCCC1=CCCC1=O`: the result was inactive.
On the same count and under the same terms, as for `O=C(Cl)c1c(Cl)c(Cl)c(C(=O)Cl)c(Cl)c1Cl`, the entry is “inactive”; as for `C[N+](C)(C)CCCNS(=O)(=O)C(F)(F)C(F)(F)C(F)(F)C(F)(F)C(F)(F)C(F)(F)C(F)(F)C(F)(F)F`, “inactive”.
On to `CC/C=C\CCOC(=O)c1ccccc1O`, for which the AC50 is 31.3 µM (active).
In the case of `CCc1cccc(C)c1N(C(=O)CS(=O)(=O)O)C(C)COC` (stereo not given), the result was inactive.
With `CC(C)c1cccc(C(C)C)c1N`, the result was inactive.
Still for that read-out and setting: as for `CCCCCCCO`, the entry is “inactive”; as for `CCOC(=O)/C=C\C(=O)OCC`, “inactive”; as for `C=CC(=O)NC(C)(C)C`, “inactive”.
With `COC(OC)(C(=O)c1ccccc1)c1ccccc1`, the result was inactive.
Still for that read-out and setting: as for `CCCCCCCCCCCC(=O)N(C)CC(=O)O`, the entry is “inactive”.
Same read-out and setting: as for `Cc1c(O)cccc1O`, the entry is “inactive”; as for `O=C1CCCCCCCCCCC1`, “inactive”.
On the same count and under the same terms, as for `CC(c1cc(C(C)(C)C)cc(C(C)(C)C)c1O)c1cc(C(C)(C)C)cc(C(C)(C)C)c1O`, the entry is “inactive”.
With `CCCC(C)C(=O)OCC` (stereo not given), the result was inactive.
Still for that read-out and setting: as for `Oc1ccc(/C=C/c2cc(O)cc(O)c2)cc1`, the entry is “inactive”.
Still for that read-out and setting: as for `C=CC(=O)NCOCCCC`, the entry is “inactive”.
On the same count and under the same terms, as for `CCCCCCCCC(CO)CCCCCC` (stereo not given), the entry is “inactive”; as for `COc1ccc(C(=O)c2ccccc2)c(O)c1`, “inactive”.
On to `CCCCC1C(=O)N(c2ccccc2)N(c2ccccc2)C1=O`, for which the result was inactive.
Still for that read-out and setting: as for `CC1=CC=C(C(C)C)CC1`, the entry is “inactive”.
As for `CC/C=C\C/C=C\C/C=C\CCCCCCCC(=O)OC`, the half-maximal activity concentration (AC50) was 29.7 µM (active).
In the case of `CC=C(C)C=CC=C(C)C`, the outcome was inactive.
Same read-out and setting: as for `C=CCCCCCCCCC=O`, the entry is “inactive”; as for `CC(C)[N+](C)(CCOC(=O)C1c2ccccc2Oc2ccccc21)C(C)C`, “inactive”.
With `CCCCCCCCCCCC(C)=O`, the AC50 was 32.5 µM (active).
Regarding `CC(Cl)COP(=O)(OCC(C)Cl)OCC(C)Cl` (stereo not given), the outcome was inactive.
The same measure, in the same setting: as for `Nc1cccc(N)n1`, the entry is “inactive”.
The same measure, in the same setting: as for `O=C(O)C(F)(F)C(F)(F)C(F)(F)C(F)(F)C(=O)O`, the entry is “inactive”; as for `CCCCCCC=O`, “inactive”; as for `Cc1ccc([N+](=O)[O-])cc1N`, “inactive”.
As to `Oc1ccccc1Cc1ccccc1O`, the outcome was inactive.
As for `CC1(C)CC(O)CC(C)(C)N1[O]`, the outcome was inactive.
In the case of `c1ccc2sc(SSN3CCOCC3)nc2c1`, the concentration at half-maximal activity (AC50) was 20 µM (active).
As for `O=C(Oc1ccccc1)c1ccccc1C(=O)Oc1ccccc1`, the result was inactive.
For `Fc1ccc(Br)cc1`, the outcome was inactive.
`C=C(C)C(=O)OCCCCCCCCCCCC`: the outcome was inactive.
The same measure, in the same setting: as for `CC(C)C(=O)OCCc1ccccc1`, the entry is “inactive”.
As to `c1ccc(Nc2cccc3ccccc23)cc1`, the result was inactive and the AC50 is 32.6 µM (active).

By AC50 is commonly meant the midpoint of the concentration-response curve, whichever way the signal moves.
